We go through seven compounds from PubChem BioAssay (NCI).

What all share (assay): NCI-60 one-dose screen, 48 h (100 = growth as untreated, 0 = no growth, -100 = all killed)
In test [1] the test system is DU-145 prostate.
The test system of test [2] is K-562 leukemia.
For test [3], the system named is MALME-3M melanoma.
For test [4], the system named is MDA-MB-231 breast.
The test system of test [5] is RXF 393 renal.
For test [6], the system named is SF-268 CNS.
Test [7] relates to SF-295 CNS.
In test [8] the test system is SF-539 CNS.
Test [9] has as its system UACC-257 melanoma.
Test [10] relates to M14 melanoma.

Each structure is given as a SMILES string. Values joined by “and” are separate entries in the source; they are usually repeats but may differ in a detail not shown here. Identical values can stand only once. This is part of a sample that, as a whole, favours compounds with a hit. Of some 83,000 tested, about 20% had one in any assay.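 Testing used 96-well plates and a 48-hour single-concentration exposure. Example: -40 means 40% of the starting cells died.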 Active and inactive are the calls of the source. The calls were made as follows: active = growth percent below 10; inactive = the rest.

For `O=C1CCN(Cc2ccccc2)C(=S)N1`, the growth in test [1] (10 µM unless noted) was 140% (inactive) and 107% (inactive); in test [2] (10 µM unless noted) it was 87% (inactive); in test [3] (10 µM unless noted), 92.6% (inactive) and 101% (inactive); in test [4] (10 µM unless noted), 125% (inactive) and 98.1% (inactive); in test [5] (10 µM unless noted), 122% (inactive) and 121% (inactive); in test [6] (10 µM unless noted), 111% (inactive) and 99.5% (inactive). The growth in test [7] (10 µM unless noted) was 118% (inactive) and 133% (inactive); in [8] (10 µM unless noted) it was 111% (inactive) and 98.6% (inactive); in test [9] (10 µM unless noted) it was 114% (inactive) and 107% (inactive).
Regarding `NC(=S)NN=C1CCC(C2CCCCC2)CC1` (stereo not drawn), the growth in test [1] (10 µM unless noted) is 96.7% (inactive) and 103% (inactive); in [2] (10 µM unless noted), 89.9% (inactive) and 89.5% (inactive); in [3] (10 µM unless noted) it was 90.6% (inactive); in test [4] (10 µM unless noted) it was 94.6% (inactive) and 93.6% (inactive); in test [5] (10 µM unless noted), 92.3% (inactive) and 92.9% (inactive); in [6] (10 µM unless noted), 89.9% (inactive) and 102% (inactive). Besides, the growth was 93% (inactive) and 87.7% (inactive) in [7] (10 µM unless noted); 97.1% (inactive) and 82.8% (inactive) in test [8] (10 µM unless noted); 66.4% (inactive) and 66.9% (inactive) in [9] (10 µM unless noted).
For `CNC(=O)c1cc(Oc2ccc(CC(=O)Nc3cc(C(C)(C)C)nn3C)cc2)ccn1`, the growth is 91.6% (inactive) in test [1] (1 µM); 76.3% (inactive) in test [1] (10 µM); 103% (inactive) in test [1] (30 µM); 41.9% (inactive) in [2] (1 µM); 33.9% (inactive) in test [2] (10 µM); 28.3% (inactive) in test [2] (30 µM). In addition, the growth was 60.5% (inactive) in test [3] (1 µM); 61.4% (inactive) in test [3] (10 µM); 66% (inactive) in test [3] (30 µM); 78.6% (inactive) in [4] (1 µM); 69.1% (inactive) in [4] (10 µM); 71.9% (inactive) in test [4] (30 µM). Moreover, the growth was 98.3% (inactive) in test [5] (1 µM); 79.9% (inactive) in test [5] (10 µM); 86.9% (inactive) in test [6] (1 µM); 70.9% (inactive) in test [6] (10 µM); 98.7% (inactive) in test [6] (30 µM); 58.1% (inactive) in test [7] (1 µM). Also, the growth is 37.1% (inactive) in test [7] (10 µM); 33.9% (inactive) in [7] (30 µM); 67.1% (inactive) in test [8] (1 µM); 66.7% (inactive) in test [8] (10 µM); 69.2% (inactive) in test [8] (30 µM); 60.5% (inactive) in test [9] (1 µM). The growth in test [9] (10 µM) is 55.7% (inactive); in [9] (30 µM) it was 47.7% (inactive); in [10] (1 µM) it was 96.5% (inactive); in test [10] (10 µM) it was 88% (inactive).
Turning to `O=C1c2c(O)cc(O)cc2OC(c2ccc(O)c(O)c2)C1O` (stereo not drawn), the growth in [1] (10 µM unless noted) is 132% (inactive); in test [2] (10 µM unless noted), 104% (inactive); in [3] (10 µM unless noted), 118% (inactive); in [4] (10 µM unless noted), 106% (inactive); in test [5] (10 µM unless noted) it was 124% (inactive); in [6] (10 µM unless noted), 111% (inactive). Besides, the results for the growth in [7] (10 µM unless noted), in [8] (10 µM unless noted) and in test [9] (10 µM unless noted) were 119% (inactive), 107% (inactive) and 107% (inactive), respectively.
For the compound `CNC(=O)c1ccc(C)c(-n2c(C)cc(OCc3ccc(F)cc3F)c(Br)c2=O)c1`, the growth in [1] (10 µM unless noted) is 91.6% (inactive) and 95.9% (inactive); in test [2] (10 µM unless noted) it was 43% (inactive) and 80.7% (inactive); in [3] (10 µM unless noted), 98.9% (inactive) and 95.9% (inactive); in [4] (10 µM unless noted), 88.8% (inactive) and 93.1% (inactive); in test [5] (10 µM unless noted), 87.7% (inactive); in test [6] (10 µM unless noted), 81.6% (inactive) and 84.2% (inactive). The growth in test [7] (10 µM unless noted) is 68.9% (inactive) and 78.3% (inactive); in test [8] (10 µM unless noted), 89.5% (inactive) and 88.2% (inactive); in test [9] (10 µM unless noted), 70.5% (inactive).
As for `OC(COc1cccc2ccccc12)CN1CCN(c2ccc(Cl)cc2)CC1` (stereo not drawn), the growth in [1] (10 µM unless noted) was 93.1% (inactive) and 122% (inactive); in test [2] (10 µM unless noted), 66.3% (inactive) and 85% (inactive); in test [3] (10 µM unless noted), 109% (inactive) and 106% (inactive); in [4] (10 µM unless noted), 83.6% (inactive) and 112% (inactive); in test [5] (10 µM unless noted), -3.89% (active) and 94.8% (inactive); in [6] (10 µM unless noted) it was 91.1% (inactive) and 103% (inactive). For the same compound, the growth was 70.2% (inactive) and 83.2% (inactive) in test [7] (10 µM unless noted); 91.3% (inactive) and 102% (inactive) in test [8] (10 µM unless noted); 114% (inactive) and 95.9% (inactive) in [9] (10 µM unless noted).
`CCCCCCCCCCCCCCCc1ccc(Cl)c(O)c1Cl` (tested in a mixture with another compound): the growth in [1] (0.25 µM) was 18.4% (inactive); in [1] (10 µM) it was 106% (inactive); in [2] (0.25 µM), 30.5% (inactive); in [2] (10 µM), 92.3% (inactive); in [3] (0.25 µM) it was 22.7% (inactive); in test [3] (10 µM), 100% (inactive). Besides, the growth in test [4] (0.25 µM) is 59.1% (inactive); in [4] (10 µM) it was 97.9% (inactive); in test [5] (0.25 µM) it was 60.3% (inactive); in test [5] (10 µM) it was 106% (inactive); in test [6] (0.25 µM) it was 31.4% (inactive); in test [6] (10 µM), 94.9% (inactive). Also, the growth is 29.1% (inactive) in test [7] (0.25 µM); 109% (inactive) in [7] (10 µM); 15.9% (inactive) in test [8] (0.25 µM); 103% (inactive) in test [8] (10 µM); 52.1% (inactive) in [9] (0.25 µM); 80.7% (inactive) in test [9] (10 µM). In addition, the growth in test [10] (0.25 µM) is 41% (inactive); in test [10] (10 µM) it was 92.2% (inactive).
